Reference: PubChem BioAssay (NCATS)
“And” between values parts separate entries of the source, which are not always exact repeats. Equal values may be shown once. Results filed as inconclusive are left out. The source made the active and inactive calls. Unless noted, calls come from the whole dose curve; as a rule, active = well fitted curve in the direction sought with a large enough effect; inconclusive = small, poorly fitted or top-dose-only effect, or another doubt; inactive = no such curve, though single readings can be large; an effect the other way counts as inactive or inconclusive.

How the values were obtained:
[1] = qHTS for small molecule inhibitors of Yes1 kinase: Counter Assay (AID 686950);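 note: no kinase present so only ADP-Glo detection of a fixed ADP amount is tested; luminescence from ADP-Glo reporting ADP in a fixed ATP and ADP mixture; 0% = DMSO wells with ATP plus ADP and -100% = ATP-only wells without ADP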
How it was run: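 Enzyme-free detection counter-screen: compounds preincubated 20 min in buffer, then 0.08 mM ATP plus 0.02 mM ADP added for 60 min at room temperature; ADP-Glo luminescence. Buffer 50 mM Tris pH 7.5, 10 mM MgCl2, 150 mM NaCl; normalized to ATP+ADP and ATP-only controls.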

[2] = target: Arylsulfatase A (Homo sapiens) (UniProt P15289); assay: qHTS screen for enhancers of Arylsulfatase A (ASA1): LOPAC Validation Assay (AID 720538); note: potency is the fitted concentration of half-maximal effect
How it was run: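 SV40-transformed fibroblasts from an MLD patient (ASA-I179S) were treated with compound for 48 h at 37 C. They were then lysed with 0.5 mM pNCS substrate (final) for 14 h at room temperature and stopped with NaOH; signal read by fluorescence (Ex 525/Em 598 nm), with increase denoting enhanced activity.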

[3] = qHTS for compounds that reverse cellular toxicity of Amyloid beta (A-beta) peptide in yeast: LOPAC Validation Assay (AID 720559);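 note: plate controls were DMSO for no effect and equimolar ferric chloride plus clioquinol rescue for full effect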
How it was run: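 Yeast expressing toxic A-beta grown with pinned compounds at 30 C for 48 hr. Growth measured as absorbance at 600 nm; data normalized to DMSO and to an equimolar FeCl3/clioquinol mixture as positive control.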

[4] = qHTS for Activators of Parkin Expression: LOPAC Validation Assay (NLuc Reporter) (AID 720572;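 note: 0% = DMSO and 100% = positive control compound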)
How it was run: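 Neuronal cells with a Parkin promoter-driven FLuc/NLuc coincidence reporter were treated 24 h at 37 C in 7-point dose response (LOPAC). NLuc luminescence read after FLuc; signals normalized to DMSO and positive control (100%).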

[5] = qHTS for Activators of Parkin Expression: LOPAC Validation Assay (FLuc Reporter) (AID 720573;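 note: 0% = DMSO and 100% = positive control compounds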)
How it was run: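 Neuronal cell line stably expressing FLuc/NLuc coincidence reporter under the Parkin promoter, 1,500 cells/well, dosed 24 h after seeding in 7-point series for 24 h at 37 C. FLuc luminescence read; normalized to DMSO and positive control (100%).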

[6] = target: T1, Hexokinase-4 (Homo sapiens) + Glucokinase regulatory protein (Homo sapiens) (UniProt P35557+Q14397); assay: qHTS assay for inhibitors of recombinant human GCK-GKRP interaction: Diaphorase-coupled assay (AID 743205)
How it was run: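 Compounds pre-incubated 20 min with substrate, then 10 nM GST-GCK with 10 nM FLAG-GKRP added. GCK activity coupled via G6PDH and diaphorase to resorufin (5 mM glucose, 0.4 mM ATP, 0.15 mM NADP+, pH 7.6), read kinetically over 30 minutes at Ex 525/Em 590 nm.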

[7] = target: T1, Hexokinase-4 (Homo sapiens) + Glucokinase regulatory protein (Homo sapiens); assay: qHTS assay for inhibitors of recombinant human GCK-GKRP interaction: ADP-Glo assay (AID 743206);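 note: plate controls were DMSO plus enzyme for no effect and no enzyme for full effect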
How it was run: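 GST-GCK and FLAG-GKRP (15 nM each in the dispensed mix, with 2 uM S6P) react with 0.4 mM ATP and 5 mM glucose (final) in Hepes pH 7.6 for 60 min at room temperature. ADP is measured by ADP-Glo luminescence.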

[8] = target: T1, Hexokinase-4 (Homo sapiens) + Glucokinase regulatory protein (Homo sapiens); assay: qHTS assay for inhibitors of recombinant human GCK-GKRP interaction: HTRF assay (AID 743207);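 note: 0% = DMSO with GCK present and -100% = DMSO wells lacking GCK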
How it was run: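 HTRF binding of 5 nM GST-GCK and 5 nM FLAG-GKRP with 2 uM S6P in pH 7.1 Hepes buffer (MgCl2, KCl, DTT, Tween 20, BSA). Anti-FLAG XL665 and anti-GST donor added, 60 min at room temperature; 665/615 nm read, normalized to with- and without-GCK controls.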

[9] = qHTS Assay for Identifying Gametocytocidal Compounds (AID 743244); note: potency is the fitted concentration of half-maximal effect;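 for max response: % is set by controls: 0 for no effect and ±100 for the full control effect; actives lower the fluorescent signal which means gametocytes are killed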; conditions: P. falciparum 3D7 stage III-V gametocytes, alamarBlue, 72 h; max response: stronger effect = lower value
How it was run: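 3D7 gametocytes, stages III–V, 20,000/well; cpd 72 h, 37 °C/5% CO2; + alamarBlue 24 h; fluor. Ex 525/Em 598.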

[10] = qHTS profiling for inhibitors of Plasmodium falciparum (3D7) proliferation (AID 743322; call rule not given here;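 note: infected erythrocytes exposed to compound for 72 h before lysis; 100% = DMSO vehicle wells and 0% = 0.29 µM artemisinin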); conditions: P. falciparum 3D7 proliferation; at 28.7 µM (top of the series)
How it was run: (§1)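 Erythrocytes infected with P. falciparum (0.3% parasitemia, 2.5% hematocrit) incubated with compounds 72 h at 37 C, 5% CO2. Lysis with saponin/Triton buffer containing SYBR Green I, overnight at room temperature in the dark; DNA fluorescence (485/535 nm) normalised to 0.29 uM artemisinin and DMSO.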

[11] = qHTS profiling for inhibitors of Plasmodium falciparum (DD2) proliferation (AID 743323; call rule not given here); conditions: lower = more inhibition; at 28.7 µM (top of the series)
How it was run: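 P. falciparum Dd2-infected erythrocytes (0.3% parasitemia, 2.5% hematocrit) exposed 72 h at 37 C, 5% CO2. Lysis with SYBR Green, overnight at room temperature, fluorescence 485/535 nm; normalized to 0.29 uM artemisinin and DMSO.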

[12] = qHTS profiling for inhibitors of Plasmodium falciparum (HB3) proliferation (AID 743324); conditions: Plasmodium falciparum HB3 blood-stage proliferation; at 28.7 µM (top of the series);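 note: 100% = DMSO vehicle wells and 0% = artemisinin-treated control wells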
How it was run: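 P. falciparum HB3 grown in erythrocytes (0.3% parasitemia, 2.5% hematocrit final) with compound for 72 h at 37 C, 5% CO2. Parasite DNA detected by SYBR Green after saponin/triton lysis overnight; normalized to 0.29 uM artemisinin and DMSO.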

[13] = qHTS profiling of the MIPE4 collection as inhibitors of Plasmodium falciparum (3D7) proliferation (AID 743344; call rule not given here;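 note: scaled between DMSO vehicle wells and 0.29 µM artemisinin as full inhibition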); conditions: P. falciparum 3D7 in erythrocytes, SYBR Green DNA fluorescence, 72 h; at 28.5 µM (top of the series) unless noted
How it was run: as §1

[14] = qHTS profiling of the MIPE4 collection as inhibitors of Plasmodium falciparum (DD2) proliferation (AID 743345; call rule not given here); conditions: P. falciparum Dd2 in erythrocytes, SYBR Green DNA, 72 h; at 28.5 µM (top of the series) unless noted
How it was run: as §1

[15] = qHTS profiling of the MIPE4 collection as inhibitors of Plasmodium falciparum (DD2) proliferation (Rep 2) (AID 743346; call rule not given here); conditions: P. falciparum Dd2 in erythrocytes, SYBR Green DNA, 72 h; at 28.5 µM (top of the series) unless noted
How it was run: as §1

[16] = qHTS profiling of the MIPE4 collection as inhibitors of Plasmodium falciparum (HB3) proliferation (AID 743347; call rule not given here;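 note: plate controls were DMSO vehicle wells for no effect and artemisinin wells for full effect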); conditions: P. falciparum HB3 in erythrocytes, SYBR Green DNA, 72 h; at 28.5 µM (top of the series) unless noted
How it was run: as §1

[17] = qHTS assay for small molecule agonists of the antioxidant response element (ARE) signaling pathway measured by Nrf2-dependant transcriptional activity (AID 720636; active = well fitted curve in the direction sought with a large enough effect in the repeat runs; an effect the other way counts as inactive or inconclusive; note: % of control where 0% means no effect)
How it was run: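 Quantitative HTS format in HepG2 cells stably expressing an ARE-luciferase reporter; 16 hr compound treatment at 37 C, luciferase signal detected with ONE-Glo.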

[18] = qHTS assay for small molecule agonists of the antioxidant response element (ARE) signaling pathway measured by Nrf2-dependant transcriptional activity - cell viability counter screen (AID 720653; active = well fitted curve in the direction sought with a large enough effect in the repeat runs; an effect the other way counts as inactive or inconclusive; note: % is set by controls: 0 for no effect and ±100 for the full control effect); conditions: ARE-bla HepG2 viability, CellTiter-Glo ATP luminescence, 16 h; max response: stronger effect = lower value
How it was run: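 ARE-bla HepG2 cells treated with compounds for 16 h at 37C; this counter screen measures viability as intracellular ATP by CellTiter-Glo luminescence after 30 min at room temperature.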

[19] = qHTS assay for cell viability of HEK293 cells (AID 743288); conditions: ATP luminescence (CellTiter-Glo), 18 h; max response: stronger effect = lower value; note: % is set by controls: 0 for no effect and ±100 for the full control effect; nearly all actives have a fitted effect of over 50% in size
How it was run: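 Parental HEK293 cells, 2,000 per well, preincubated at least 5 h at 37 C, then exposed to compounds in DMSO for 18 h at 37 C. Viability by CellTiter-Glo ATP luminescence after 30 min at room temperature.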

[20] = qHTS assay for cell viability of the p53RE-bla HCT-116 cell line (AID 743292); note: nearly all actives have a fitted effect of over 55% in size; note: potency is the fitted concentration of half-maximal effect
How it was run: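 Viability of compound-treated p53RE-bla HCT-116 cells is taken from ATP-dependent luciferase luminescence. Treatment lasts 16 h at 37 C after a 5 h settling period; detection follows 30 min at room temperature.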

Arylsulfatase A (Homo sapiens), sequence (P15289 whole entry, looked up): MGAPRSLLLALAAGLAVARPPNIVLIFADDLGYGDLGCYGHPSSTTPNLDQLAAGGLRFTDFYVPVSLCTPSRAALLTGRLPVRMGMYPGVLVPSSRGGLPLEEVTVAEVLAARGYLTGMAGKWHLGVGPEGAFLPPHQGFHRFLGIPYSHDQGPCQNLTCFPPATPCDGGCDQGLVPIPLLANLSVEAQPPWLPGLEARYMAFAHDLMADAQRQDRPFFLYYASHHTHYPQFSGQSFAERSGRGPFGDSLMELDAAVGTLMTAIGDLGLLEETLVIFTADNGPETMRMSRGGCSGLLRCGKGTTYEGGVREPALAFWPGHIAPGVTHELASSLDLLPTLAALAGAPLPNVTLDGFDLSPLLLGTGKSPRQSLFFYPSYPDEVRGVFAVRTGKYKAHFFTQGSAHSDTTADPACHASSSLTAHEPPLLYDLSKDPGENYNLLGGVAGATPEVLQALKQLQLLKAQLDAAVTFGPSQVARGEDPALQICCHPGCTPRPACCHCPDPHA
T1 sequence (P35557 whole entry, looked up): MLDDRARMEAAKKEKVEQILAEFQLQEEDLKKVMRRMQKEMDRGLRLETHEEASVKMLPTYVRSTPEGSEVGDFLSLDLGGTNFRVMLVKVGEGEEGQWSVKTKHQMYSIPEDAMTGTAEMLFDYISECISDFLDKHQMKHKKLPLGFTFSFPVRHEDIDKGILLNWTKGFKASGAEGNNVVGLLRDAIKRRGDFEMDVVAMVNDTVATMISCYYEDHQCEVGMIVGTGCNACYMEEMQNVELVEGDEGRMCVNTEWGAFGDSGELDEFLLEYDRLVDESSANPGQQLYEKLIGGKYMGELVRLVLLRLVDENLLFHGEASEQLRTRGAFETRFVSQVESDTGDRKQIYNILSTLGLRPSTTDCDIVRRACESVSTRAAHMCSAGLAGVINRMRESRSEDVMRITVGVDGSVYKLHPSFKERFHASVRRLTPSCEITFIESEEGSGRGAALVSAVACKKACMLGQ
T1 sequence (Q14397 whole entry, looked up): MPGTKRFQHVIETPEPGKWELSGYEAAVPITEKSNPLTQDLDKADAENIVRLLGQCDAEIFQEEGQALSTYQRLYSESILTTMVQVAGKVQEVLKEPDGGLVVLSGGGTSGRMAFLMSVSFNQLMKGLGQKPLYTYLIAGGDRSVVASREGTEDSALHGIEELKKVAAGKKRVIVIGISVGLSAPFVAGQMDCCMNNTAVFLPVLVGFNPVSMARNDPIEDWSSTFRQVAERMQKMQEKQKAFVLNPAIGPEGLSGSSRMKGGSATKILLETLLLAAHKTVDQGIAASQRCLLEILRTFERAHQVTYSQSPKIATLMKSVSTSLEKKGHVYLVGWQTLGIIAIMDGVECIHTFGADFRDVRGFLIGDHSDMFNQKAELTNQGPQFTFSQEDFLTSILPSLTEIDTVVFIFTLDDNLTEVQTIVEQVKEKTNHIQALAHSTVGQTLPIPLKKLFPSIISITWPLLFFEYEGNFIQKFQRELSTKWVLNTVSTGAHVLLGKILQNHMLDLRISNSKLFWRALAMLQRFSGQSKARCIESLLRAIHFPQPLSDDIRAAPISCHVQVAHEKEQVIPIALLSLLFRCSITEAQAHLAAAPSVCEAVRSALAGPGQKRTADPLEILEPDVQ

**Q.** With `COC[C@H]1OC(=O)c2coc3c2[C@@]1(C)C1=C(C3=O)C2CCC(=O)[C@@]2(C)C[C@H]1OC(C)=O` (some centres undefined) as the molecule, how does the outcome [1] read?
**A.** inactive

**Q.** What about the Potency [2] of the same molecule?
**A.** inactive

**Q.** What about the outcome [3] of the same molecule?
**A.** inactive

**Q.** And the outcome [4]?
**A.** inactive

**Q.** And the outcome [5]?
**A.** inactive

**Q.** What about the outcome [6] of the same molecule?
**A.** inactive

**Q.** What about the outcome [7] of the same molecule?
**A.** inactive

**Q.** What about the outcome [8] of the same molecule?
**A.** inactive

**Q.** And the max response [9]?
**A.** 9.51% (inactive)

**Q.** What about the remaining parasite growth % (stronger effect = lower value) [10] of the same molecule?
**A.** 74.1%

**Q.** What about the activity, percent of control [11] of the same molecule?
**A.** 57.9%

**Q.** And the remaining proliferation (% of control), lower = more inhibition [12]?
**A.** 74%

**Q.** Which Potency [2] does the source give for `Cc1ccc(S(=O)(=O)N[C@@H](CCCCN)C(=O)CCl)cc1` here?
**A.** 3.01 µM (active)

**Q.** What about the outcome [3] of the same molecule?
**A.** inactive

**Q.** What about the outcome [4] of the same molecule?
**A.** inactive

**Q.** And the outcome [5]?
**A.** inactive

**Q.** And the outcome [6]?
**A.** inactive

**Q.** And the outcome [7]?
**A.** inactive

**Q.** And the outcome [8]?
**A.** inactive

**Q.** What does the source list for `CCCCC/C=C\C/C=C\C/C=C\C/C=C\CCCC(=O)NC1CC1`?
**A.** outcome [1]: inactive; max response [9]: 45.8% (inactive); remaining parasite growth % (stronger effect = lower value) [10]: 6.79%; activity, percent of control [11]: 5.26%; remaining proliferation (% of control), lower = more inhibition [12]: 3.08%

**Q.** For `CC1=C2C[C@@H]3[C@@H](CC=C4C[C@@H](O)CC[C@@]43C)[C@@H]2CC[C@]12O[C@H]1C[C@H](C)CN[C@H]1[C@H]2C`, which outcome [1] is on record?
**A.** inactive

**Q.** And the Potency [9]?
**A.** 23.5 µM (active)

**Q.** And the remaining parasite growth % (stronger effect = lower value) [10]?
**A.** 66.1%

**Q.** What about the activity, percent of control [11] of the same molecule?
**A.** 39%

**Q.** What about the remaining proliferation (% of control), lower = more inhibition [12] of the same molecule?
**A.** 5.81%

**Q.** What about the parasite growth, % of DMSO control [13] of the same molecule?
**A.** 61.1%

**Q.** What about the parasite growth remaining, % of DMSO control (lower = more inhibition) [14] of the same molecule?
**A.** 16.2%

**Q.** And the parasite growth, % of control (lower = inhibition) [15]?
**A.** 33.5%

**Q.** And the growth, % of control [16]?
**A.** 71.2%

**Q.** For `COc1ccccc1N1CCNCC1`, which Potency [2] is on record?
**A.** inactive

**Q.** What about the outcome [3] of the same molecule?
**A.** inactive

**Q.** And the outcome [4]?
**A.** inactive

**Q.** What about the outcome [5] of the same molecule?
**A.** inactive

**Q.** What about the outcome [6] of the same molecule?
**A.** inactive

**Q.** What about the outcome [7] of the same molecule?
**A.** inactive

**Q.** And the outcome [8]?
**A.** inactive

**Q.** And the max response [9]?
**A.** 13.1% (inactive) and 8.67% (inactive)

**Q.** Which outcome [1] does the source give for `C[C@]12CCC(=O)C(O)=C1CC[C@@H]1[C@@H]2CC[C@]2(C)C(=O)CC[C@@H]12` here?
**A.** inactive

**Q.** And the Potency [2]?
**A.** inactive

**Q.** What about the outcome [3] of the same molecule?
**A.** inactive

**Q.** And the outcome [4]?
**A.** inactive

**Q.** What about the outcome [5] of the same molecule?
**A.** inactive

**Q.** What about the Potency [17] of the same molecule?
**A.** inactive

**Q.** What about the max response [18] of the same molecule?
**A.** -0.568% (inactive)

**Q.** What about the outcome [6] of the same molecule?
**A.** inactive

**Q.** What about the outcome [7] of the same molecule?
**A.** inactive

**Q.** What about the outcome [8] of the same molecule?
**A.** inactive

**Q.** What about the max response [9] of the same molecule?
**A.** 8.31% (inactive) and 12.3% (inactive)

**Q.** And the max response [19]?
**A.** -3.27% (inactive)

**Q.** What about the Potency [20] of the same molecule?
**A.** inactive

**Q.** And the remaining parasite growth % (stronger effect = lower value) [10]?
**A.** 90.5%

**Q.** And the activity, percent of control [11]?
**A.** 71.8%

**Q.** And the remaining proliferation (% of control), lower = more inhibition [12]?
**A.** 108%

**Q.** For `Cc1cc(SCc2sc(-c3ccc(C(F)(F)F)c(F)c3)nc2C)ccc1OCC(=O)O`, which outcome [1] is on record?
**A.** inactive

**Q.** And the max response [18]?
**A.** -1.47% (inactive)

**Q.** What about the max response [9] of the same molecule?
**A.** 27.5% (inactive)

**Q.** And the max response [19]?
**A.** -13% (inactive)

**Q.** What about the Potency [20] of the same molecule?
**A.** 50.1 µM (active)

**Q.** What about the remaining parasite growth % (stronger effect = lower value) [10] of the same molecule?
**A.** 101%

**Q.** What about the activity, percent of control [11] of the same molecule?
**A.** 90.7%

**Q.** And the remaining proliferation (% of control), lower = more inhibition [12]?
**A.** 82.6%

**Q.** And the parasite growth, % of DMSO control [13]?
**A.** 66.7%

**Q.** And the parasite growth remaining, % of DMSO control (lower = more inhibition) [14]?
**A.** 88.1%

**Q.** And the parasite growth, % of control (lower = inhibition) [15]?
**A.** 50.9%

**Q.** What about the growth, % of control [16] of the same molecule?
**A.** 87.4%
